Experiment [1] in a line: qHTS assay to identify small molecule agonists of the sonic hedgehog signaling (Shh) pathway (AID 1259368; calls by dose curve;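 further: NIH/3T3-derived 3T3Gli1-Luc cells carrying a stable Gli1-driven firefly luciferase reporter; series mostly up to about 92 µM; nearly all actives have a fitted effect of over 15% in size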). In short, it runs like this: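 Hedgehog pathway agonism scored by increased firefly luciferase luminescence in 3T3Gli1-Luc cells treated 24 hr at 37 C; detection used a 30 min room-temperature reagent incubation.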
Background: qHTS replaces the single test concentration by a dilution series.

The nature of experiment [2]: qHTS assay to identify small molecule antagonists of the sonic hedgehog signaling (Shh) pathway (AID 1259369; calls by dose curve; further: nearly all actives have a fitted effect of over 45% in size; further: potency means the concentration at half of the fitted maximal effect). A digest of the protocol: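 NIH/3T3 stable Gli1-Luc clone, 2,000 cells/well, 4hr settle; cpd + conditioned medium 24hr; Luc reagent 30min RT; luminescence.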
Experiment [3] deals with Estrogen receptor beta (Homo sapiens) (UniProt Q92731). Briefly: qHTS assay to identify small molecule agonists of the estrogen receptor beta (ER-beta) signaling pathway (AID 1259377; active means well fitted activation curve with a large enough effect in the signal ratio in the repeat runs, not every such curve was filed as active; the % refers to the signal ratio). A digest of the protocol: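 Read-out: beta-lactamase FRET fluorescence. Cell line: ER-beta-UAS-bla HEK293T in 2% charcoal-stripped FBS. Exposure: 16 hr at 37C. Substrate step: 2 h at room temperature.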

Experiment [4] has the same target. Briefly: qHTS assay to identify small molecule antagonists of the estrogen receptor beta (ER-beta) signaling pathway (AID 1259378; active means well fitted inhibition curve with a large enough effect in the signal ratio in the repeat runs, not every such curve was filed as active; the % refers to the signal ratio). A digest of the protocol:
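Antagonist mode: compounds added to beta-lactamase reporter HEK293T ER-beta-UAS cells stimulated with E2 (1nM final), 16 hr at 37C. LiveBLAzer B/G FRET substrate, 2 hours room temperature, fluorescence read-out.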

The nature of experiment [5]: qHTS assay to identify small molecule agonists of the androgen receptor (AR) signaling pathway in the presence of an antagonist - cell viability counter screen (AID 1259379).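 Further: MDA-kb2 human breast cancer cells carrying an MMTV luciferase reporter; series mostly up to about 92 µM; nearly all actives have a fitted effect of over 25% in size.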 A digest of the protocol:
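MDA-kb2 viability measured by CellTiter-Fluor fluorescence in the same wells as the luciferase signal; nilutamide 3.0uM final; 15-point compound titration; 16 hr at 37C.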

Experiment [6] can be described thus: qHTS assay to identify small molecule agonists of the estrogen receptor beta (ER-beta) signaling pathway - cell viability counter screen (AID 1259380). Further: nearly all actives have a fitted effect of over 30% in size. In short, it runs like this: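 Measured: luminescence from CellTiter-Glo after 30 min at room temperature, added to wells already read for the LiveBLAzer FRET reporter (2 hr substrate); ER-beta-UAS-bla HEK293T cells had 16 hr compound treatment at 37C, 5% CO2.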

Experiment [7] can be described thus: qHTS assay to identify small molecule antagonists of the estrogen receptor beta (ER-beta) signaling pathway - cell viability counter screen (AID 1259382).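 Further: HEK293T cells carrying ER-beta-UAS-bla reporter stimulated with estradiol; series mostly up to about 92 µM; nearly all actives have a fitted effect of over 55% in size.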 In short, it runs like this:
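Readout: luminescence, CellTiter-Glo, same wells as bla assay. System: ER-beta-UAS-bla GripTite HEK293T, 2% charcoal-stripped FBS. Exposure: compounds plus 1nM 17-beta-estradiol, 16 hr, 37C.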

The target of experiment [8] is Estrogen receptor (Homo sapiens) (UniProt P03372). Kind of experiment: qHTS assay to identify small molecule agonists of the estrogen receptor alpha (ER-alpha) signaling pathway in the presence of an antagonist (AID 1259383; calls by dose curve; further: top concentration of the series differs between compounds; nearly all actives have a fitted effect of over 15% in size). In short, it runs like this:
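Quantitative HTS confirmation: compounds titrated at 15 concentrations onto estrogen-deprived VM7Luc4E2 cells carrying a four-ERE luciferase construct, with ICI-182,780 present at 10.0nM final. Signal is luminescence after 22hr exposure.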

Experiment [9] in a line: qHTS assay to identify small molecule agonists or antagonists of the thyroid stimulating hormone receptor (TSHR) signaling pathway - wild type cell line counter screen (AID 1259384; calls by dose curve). In short, it runs like this: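 Counter screen in untransfected Hek293: compounds (15-point titration, triplicate) plus phosphodiesterase inhibitor Ro20-1724 added after 18 h plating; 30 min RT. Intracellular cAMP via competitive d2/cryptate immunoassay, 1 h incubation.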

In experiment [10] the target is Thyrotropin receptor (Homo sapiens) (UniProt P16473). Kind of experiment: qHTS assay to identify small molecule antagonists of the thyroid stimulating hormone receptor (TSHR) signaling pathway (AID 1259385; calls by dose curve; further: nearly all actives have a fitted effect of over 20% in size). In short, it runs like this:
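Antagonist mode: compound-treated TSHR-expressing HEK293 cells were stimulated with 1.5 ng/mL TSH (final) in presence of Ro20-1724 for 30 min at RT. HTRF cAMP detection after 1 h; each compound tested at 15 concentrations, triplicate.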

A short description of experiment [11]: qHTS assay to identify small molecule agonists of the estrogen receptor alpha (ER-alpha) signaling pathway in the presence of an antagonist - cell viability counter screen (AID 1259386).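 Further: series mostly up to about 92 µM; cells exposed to compounds for 22 h at 37 °C before the viability read; nearly all actives have a fitted effect of over 30% in size.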 A digest of the protocol:
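The test measures whether compounds kill ER-alpha reporter cells (VM7Luc4E2) under antagonist co-treatment (ICI-182,780, 10.0nM). Fluorescence from CellTiter-Fluor is read after a 22hr exposure.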

Experiment [12] concerns the target Progesterone receptor (Homo sapiens) (UniProt P06401). Kind of experiment: qHTS assay to identify small molecule agonists of the progesterone receptor (PR) signaling pathway (AID 1346784; calls by dose curve; further: nearly all actives have a fitted effect of over 30% in size). A digest of the protocol:
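Compounds were tested for PR agonism in HEK 293T cells bearing a beta-lactamase gene under UAS control. Treatment lasted 16 hr at 37C; signal came from fluorescence of a FRET substrate.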

Experiment [13] shares this target. Kind of experiment: qHTS assay to identify small molecule antagonists of the progesterone receptor (PR) signaling pathway (AID 1346795; active means well fitted inhibition curve with a large enough effect in the signal ratio in the repeat runs, not every such curve was filed as active; the % refers to the signal ratio). In short, it runs like this:
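In HEK293T cells bearing the PR-UAS-bla reporter, compound effects on promegestone-driven (1 nM) beta-lactamase expression are assessed after 16 hr using a fluorescent FRET substrate incubated 2 hr at room temperature.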

Experiment [14] is described as follows: qHTS assay to identify small molecule antagonists of the progesterone receptor (PR) signaling pathway - cell viability counter screen (AID 1346798). Further: series mostly up to about 92 µM; nearly all actives have a fitted effect of over 50% in size. In short, it runs like this:
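Following a 4 hr attachment, PR-UAS-bla HEK293T cells in charcoal-stripped FBS medium were exposed to compounds with R5020 for 16 hr; CellTiter-Glo was added and luminescence read after 30 min at room temperature.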

Experiment [15] is described as follows: qHTS assay to identify small molecule agonists of the progesterone receptor (PR) signaling pathway - cell viability counter screen (AID 1346799; calls by dose curve; further: nearly all actives have a fitted effect of over 45% in size; further: potency means the concentration at half of the fitted maximal effect). In short, it runs like this: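 Here, 3,000 PR-UAS-bla HEK293T cells per well were treated with compounds for 16 hr after a 6 hr preincubation at 37C and 5% CO2; cell viability is the CellTiter-Glo luminescence signal.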

A short description of experiment [16]: qHTS assay to identify small molecule antagonists of the TGF-beta/Smad signaling pathway - cell viability counter screen (AID 1346824). Further: nearly all actives have a fitted effect of over 50% in size. A digest of the protocol: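 Cytotoxicity counter-screen run in the same wells as the beta-lactamase Smad reporter read: CellTiter-Glo luminescence after 30 min at room temperature. HEK 293T SBE-bla cells had 5 hr compound exposure at 37 C with TGF-beta1 (0.25 ng/mL stock).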

Experiment [17] in a line: qHTS assay to identify small molecule agonists of the TGF-beta/Smad signaling pathway - cell viability counter screen (AID 1346829). Further: top concentration of the series differs between compounds; nearly all actives have a fitted effect of over 45% in size. In short, it runs like this:
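Luminescence from CellTiter-Glo, read after a 30 min room-temperature incubation, gives cell viability of SBE-bla HEK 293T cells treated 5 hr with compounds at 37 C.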

Experiment [18] in a line: qHTS assay to identify small molecule agonists of the TGF-beta/Smad signaling pathway (AID 1346859; active means well fitted activation curve with a large enough effect in the signal ratio in the repeat runs, not every such curve was filed as active; the % refers to the signal ratio; further: series mostly up to about 77 µM). In short, it runs like this: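 Each well held 4,000 SBE-bla HEK 293T cells incubated overnight before compound addition; 5 hr later the cleavable FRET substrate went on for 2 hr at room temperature, and fluorescence was read at two emissions.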
Experiment [19] concerns the target Thyrotropin-releasing hormone receptor (Homo sapiens) (UniProt P34981). Kind of experiment: qHTS assay to identify small molecule antagonists of the thyrotropin-releasing hormone receptor (TRHR) signaling pathway (AID 1346877; active means well fitted inhibition curve with a large enough effect in the repeat runs, not every such curve was filed as active; further: series mostly up to about 51 µM). In short, it runs like this:
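Overnight-plated (18 h, 37 °C) HEK293 cells expressing TRHR were dye-loaded 2 h, treated with compound, then stimulated with TRH at 1 nM final. Fluorescence intensity was captured every second for 3 min.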

The target in experiment [20] is Androgen receptor (Homo sapiens) (UniProt P10275). Kind of experiment: qHTS assay to identify small molecule agonists of the androgen receptor (AR) signaling pathway in the presence of an antagonist (AID 1259381; calls by dose curve; further: nearly all actives have a fitted effect of over 15% in size). A digest of the protocol:
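Luminescent ONE-Glo read, 30min at room temperature, follows 16hr compound exposure (15 concentrations) of MDA-kb2 cells at 37C, 0% CO2, with nilutamide added at 3.0uM final.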

Unmarked numbers belong to inactive results. Results filed as inconclusive are left out. Calls of active or inactive are those of the source. Unless noted, the call rests on the fitted dose curve; in most records, active means well fitted curve in the direction sought with a large enough effect in the repeat runs; inconclusive means weak or mixed curves; inactive means no such curve, though single readings can be large; an effect the other way counts as inactive or inconclusive.

Sequence of Estrogen receptor beta (Homo sapiens) (Q92731 whole entry, looked up): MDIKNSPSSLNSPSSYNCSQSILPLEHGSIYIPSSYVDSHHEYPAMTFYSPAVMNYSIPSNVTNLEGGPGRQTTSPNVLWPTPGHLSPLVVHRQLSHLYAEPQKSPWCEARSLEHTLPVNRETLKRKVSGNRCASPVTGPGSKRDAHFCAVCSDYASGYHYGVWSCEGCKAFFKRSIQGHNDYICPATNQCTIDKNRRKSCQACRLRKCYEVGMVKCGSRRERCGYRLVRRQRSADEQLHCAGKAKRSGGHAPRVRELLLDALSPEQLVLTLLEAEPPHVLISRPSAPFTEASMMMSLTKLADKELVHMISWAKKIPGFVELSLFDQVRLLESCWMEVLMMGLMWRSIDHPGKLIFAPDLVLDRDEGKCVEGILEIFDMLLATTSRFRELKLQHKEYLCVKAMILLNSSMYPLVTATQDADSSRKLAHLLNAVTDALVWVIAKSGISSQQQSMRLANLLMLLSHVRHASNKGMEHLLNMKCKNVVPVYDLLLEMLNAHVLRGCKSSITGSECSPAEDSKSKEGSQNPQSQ
Sequence of Progesterone receptor (Homo sapiens) (P06401 whole entry, looked up): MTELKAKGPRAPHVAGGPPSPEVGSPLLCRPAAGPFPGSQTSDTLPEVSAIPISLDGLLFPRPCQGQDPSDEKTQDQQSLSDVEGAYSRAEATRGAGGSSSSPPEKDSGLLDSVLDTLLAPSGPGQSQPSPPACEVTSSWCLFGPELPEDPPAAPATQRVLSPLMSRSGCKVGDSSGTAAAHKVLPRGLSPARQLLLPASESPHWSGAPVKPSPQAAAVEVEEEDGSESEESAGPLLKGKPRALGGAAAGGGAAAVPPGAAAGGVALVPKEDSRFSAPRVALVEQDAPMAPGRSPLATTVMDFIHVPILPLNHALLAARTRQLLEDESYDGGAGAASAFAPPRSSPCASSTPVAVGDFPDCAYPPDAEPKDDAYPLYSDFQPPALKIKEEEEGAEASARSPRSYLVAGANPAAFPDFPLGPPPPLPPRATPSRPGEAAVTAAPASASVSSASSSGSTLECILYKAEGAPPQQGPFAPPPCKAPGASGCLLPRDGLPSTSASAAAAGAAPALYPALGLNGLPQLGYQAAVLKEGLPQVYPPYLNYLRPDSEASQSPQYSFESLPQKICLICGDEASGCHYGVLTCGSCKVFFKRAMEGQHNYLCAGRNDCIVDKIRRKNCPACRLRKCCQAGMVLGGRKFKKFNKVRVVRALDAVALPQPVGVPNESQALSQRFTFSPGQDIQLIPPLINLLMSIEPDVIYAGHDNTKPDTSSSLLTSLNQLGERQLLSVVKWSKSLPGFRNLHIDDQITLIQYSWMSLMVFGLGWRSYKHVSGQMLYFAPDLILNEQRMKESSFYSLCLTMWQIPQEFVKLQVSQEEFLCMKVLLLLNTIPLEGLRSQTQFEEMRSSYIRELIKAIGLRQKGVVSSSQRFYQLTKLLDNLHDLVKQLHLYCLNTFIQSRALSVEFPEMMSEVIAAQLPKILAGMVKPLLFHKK
Sequence of Thyrotropin-releasing hormone receptor (Homo sapiens) (P34981 whole entry, looked up): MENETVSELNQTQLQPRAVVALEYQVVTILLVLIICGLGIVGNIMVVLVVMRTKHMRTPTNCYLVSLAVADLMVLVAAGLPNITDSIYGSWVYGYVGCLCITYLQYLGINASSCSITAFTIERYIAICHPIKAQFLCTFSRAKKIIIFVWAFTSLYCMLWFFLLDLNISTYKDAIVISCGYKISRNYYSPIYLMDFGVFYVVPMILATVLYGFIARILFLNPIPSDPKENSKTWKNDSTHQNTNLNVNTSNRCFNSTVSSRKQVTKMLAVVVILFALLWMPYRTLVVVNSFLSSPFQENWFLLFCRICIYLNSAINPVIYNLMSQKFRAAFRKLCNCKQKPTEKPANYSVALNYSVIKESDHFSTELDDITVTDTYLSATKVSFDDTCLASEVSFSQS
Sequence of Thyrotropin receptor (Homo sapiens) (P16473 whole entry, looked up): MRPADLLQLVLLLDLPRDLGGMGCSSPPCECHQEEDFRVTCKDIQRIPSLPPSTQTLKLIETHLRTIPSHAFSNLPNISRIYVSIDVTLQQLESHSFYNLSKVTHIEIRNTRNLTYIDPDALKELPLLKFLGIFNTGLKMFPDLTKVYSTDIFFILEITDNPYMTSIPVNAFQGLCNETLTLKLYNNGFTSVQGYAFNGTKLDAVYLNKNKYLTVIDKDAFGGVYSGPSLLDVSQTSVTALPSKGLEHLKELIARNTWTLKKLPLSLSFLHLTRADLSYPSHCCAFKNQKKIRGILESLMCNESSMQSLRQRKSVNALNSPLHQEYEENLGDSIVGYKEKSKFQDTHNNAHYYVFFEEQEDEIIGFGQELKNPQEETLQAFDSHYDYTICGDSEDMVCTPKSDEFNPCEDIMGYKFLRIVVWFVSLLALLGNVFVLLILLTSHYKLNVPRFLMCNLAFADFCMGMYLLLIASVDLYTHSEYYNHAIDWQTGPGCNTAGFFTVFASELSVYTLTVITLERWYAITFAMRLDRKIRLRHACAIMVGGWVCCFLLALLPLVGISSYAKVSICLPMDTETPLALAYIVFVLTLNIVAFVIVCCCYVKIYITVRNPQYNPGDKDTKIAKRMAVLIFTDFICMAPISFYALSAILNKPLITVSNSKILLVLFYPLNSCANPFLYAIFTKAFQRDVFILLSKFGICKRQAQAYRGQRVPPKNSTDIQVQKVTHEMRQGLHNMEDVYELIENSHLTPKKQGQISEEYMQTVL
Sequence of Estrogen receptor (Homo sapiens) (P03372 whole entry, looked up): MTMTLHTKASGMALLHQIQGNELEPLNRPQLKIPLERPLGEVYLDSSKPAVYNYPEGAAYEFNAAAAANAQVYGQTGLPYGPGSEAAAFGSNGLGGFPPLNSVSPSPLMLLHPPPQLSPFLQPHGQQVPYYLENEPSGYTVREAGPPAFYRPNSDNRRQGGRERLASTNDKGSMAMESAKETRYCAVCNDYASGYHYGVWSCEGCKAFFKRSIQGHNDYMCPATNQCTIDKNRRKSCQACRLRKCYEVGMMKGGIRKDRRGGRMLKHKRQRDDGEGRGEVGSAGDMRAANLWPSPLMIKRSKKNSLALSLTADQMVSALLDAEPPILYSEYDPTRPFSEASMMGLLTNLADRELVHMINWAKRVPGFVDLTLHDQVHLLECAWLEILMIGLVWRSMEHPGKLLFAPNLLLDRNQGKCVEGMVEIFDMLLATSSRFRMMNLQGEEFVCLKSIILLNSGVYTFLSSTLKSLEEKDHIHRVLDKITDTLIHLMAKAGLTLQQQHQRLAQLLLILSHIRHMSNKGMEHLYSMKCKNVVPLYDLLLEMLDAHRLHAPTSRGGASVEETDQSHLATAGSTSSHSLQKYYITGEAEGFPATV
Sequence of Androgen receptor (Homo sapiens) (P10275 whole entry, looked up): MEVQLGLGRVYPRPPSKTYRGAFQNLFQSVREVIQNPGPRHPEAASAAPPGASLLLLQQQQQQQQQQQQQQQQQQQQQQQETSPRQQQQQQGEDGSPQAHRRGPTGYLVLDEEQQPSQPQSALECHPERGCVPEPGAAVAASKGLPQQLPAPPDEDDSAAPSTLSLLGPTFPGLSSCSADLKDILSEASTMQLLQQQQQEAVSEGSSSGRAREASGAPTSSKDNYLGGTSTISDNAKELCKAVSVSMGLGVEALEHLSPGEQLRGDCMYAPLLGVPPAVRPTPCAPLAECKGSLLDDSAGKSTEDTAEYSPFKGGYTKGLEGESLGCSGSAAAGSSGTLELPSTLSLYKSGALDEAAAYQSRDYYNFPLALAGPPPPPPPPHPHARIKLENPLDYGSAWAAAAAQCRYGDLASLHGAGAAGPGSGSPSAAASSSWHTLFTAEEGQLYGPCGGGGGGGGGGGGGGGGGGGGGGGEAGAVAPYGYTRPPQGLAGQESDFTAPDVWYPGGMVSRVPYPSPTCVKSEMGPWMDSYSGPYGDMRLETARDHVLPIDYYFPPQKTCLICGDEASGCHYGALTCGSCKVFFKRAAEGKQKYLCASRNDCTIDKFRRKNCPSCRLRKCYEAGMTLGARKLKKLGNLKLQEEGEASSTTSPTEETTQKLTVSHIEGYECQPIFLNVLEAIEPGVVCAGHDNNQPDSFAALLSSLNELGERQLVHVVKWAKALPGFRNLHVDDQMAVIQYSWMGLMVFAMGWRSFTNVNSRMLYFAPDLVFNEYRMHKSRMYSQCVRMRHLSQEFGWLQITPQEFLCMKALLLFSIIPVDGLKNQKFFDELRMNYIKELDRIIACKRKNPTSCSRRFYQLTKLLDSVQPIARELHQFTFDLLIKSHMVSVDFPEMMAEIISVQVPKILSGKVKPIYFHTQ

Consider `C[C@@H](O)[C@H]1C(=O)N2C(C(=O)O)=C(S[C@@H]3CN[C@H](CNS(N)(=O)=O)C3)[C@H](C)[C@H]12`, for which the Potency entry in experiment [1], in [2], in experiment [3], in [4], in [5] and in [6] was “inactive” throughout. Besides, the Potency entry in experiment [7], in experiment [8], in experiment [10], in [11], in [12] and in experiment [13] was “inactive” throughout. Besides, the Potency entry in experiment [14] and in experiment [15] was “inactive” throughout. Also, the compound was classed as inactive in [9], in experiment [16], in [17], in experiment [18] and in [19].
As to `C=C[Si]1(C)O[Si](C)(C=C)O[Si](C)(C=C)O[Si](C)(C=C)O1` (stereo unspecified), the Potency result in experiment [1], in [3], in [4], in experiment [5], in [6] and in experiment [7] was “inactive” each time. Besides, the Potency entry in [10], in experiment [11], in experiment [12], in experiment [13], in experiment [14] and in experiment [15] was “inactive” in each case. Further, in experiment [2], the Potency was 30.6 µM (active). For the same compound, the result in [9], in experiment [16], in experiment [17], in [18] and in experiment [19] was inactive.
Regarding `Nc1ccc(F)cc1F`, the Potency result in experiment [1], in [2], in experiment [3], in experiment [4], in experiment [5] and in experiment [6] was “inactive” each time. The Potency entry in experiment [20], in experiment [7], in experiment [8], in experiment [10], in experiment [11] and in [12] was “inactive” throughout. In addition, the Potency result in experiment [13] and in experiment [14] was “inactive” in each case. The compound was classed as inactive in [9], in [16], in experiment [17] and in experiment [18].
For `CC(=O)Nc1ccccc1O`, the Potency entry in experiment [1], in experiment [2], in [3], in experiment [4], in experiment [5] and in experiment [6] was “inactive” in each case. The Potency entry in experiment [7], in experiment [10], in experiment [11], in experiment [12], in experiment [13] and in experiment [14] was “inactive” throughout. The Potency entry in [15] is “inactive”. Further, the compound was classed as inactive in [9], in experiment [16], in [18] and in experiment [19].
Take `CC(C)CCCCCCCOC(=O)c1ccc(C(=O)OCCCCCCCC(C)C)c(C(=O)OCCCCCCCC(C)C)c1`: the Potency entry in experiment [1], in [3], in [4], in experiment [5], in experiment [6] and in [7] was “inactive” in each case. Also, the Potency entry in experiment [10], in [11] and in experiment [12] was “inactive” each time. The Potency in [2] was 4.78 µM (active); in experiment [15], 42.6 µM (active). Besides, the compound was classed as inactive in experiment [9], in [16], in experiment [17] and in experiment [18].
Take `OCCc1ccncc1`: the Potency entry in experiment [1], in experiment [2], in [3], in experiment [4], in experiment [5] and in [6] was “inactive” each time. The Potency entry in experiment [7], in [8], in experiment [10], in experiment [11], in experiment [12] and in experiment [13] was “inactive” throughout. Moreover, the Potency result in experiment [14] was “inactive”. Further, the result in experiment [9], in [16], in experiment [18] and in [19] was inactive.
In the case of `N#C[C@@H]1CC(F)(F)CN1C(=O)CNC1CC2CCC(C1)N2c1ncccn1` (stereo partly specified), the Potency entry in [1], in experiment [2], in experiment [3], in experiment [4], in [5] and in experiment [20] was “inactive” each time. Further, the Potency entry in experiment [7], in experiment [8], in [10], in experiment [11], in [12] and in [13] was “inactive” each time. Also, the Potency result in experiment [14] and in experiment [15] was “inactive” in each case. In addition, the result in experiment [16], in experiment [17] and in experiment [18] was inactive.

Values taken from PubChem BioAssay (Tox21).
